# Records with an inconclusive call do not appear. Active and inactive are the calls of the source. Unless noted, the call rests on the fitted dose curve; in most records, active means well fitted inhibition curve with a large enough effect; inconclusive means small, poorly fitted or top-dose-only effect; inactive means flat fitted curve, though single readings scatter.
# Assays:
# [1] = qHTS drug screen for cell cycle checkpoint inhibitors in PARPi-resistant BRCA-mutant ovarian cancer cell lines. (AID 1963452; calls by dose curve); conditions: PEO1/OlaR viability, CellTiter-Glo luminescence, 96 h, stronger effect = lower value
# Procedure, shortened: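 PEO1, PEO4 and PEO1/OlaR ovarian cancer cells, 600 per well, exposed 96 h at 37C to a dilution series. Viability read by CellTiter-Glo luminescence, normalized to DMSO and empty wells; activity summarized as Z-AUC.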
# [2] = qHTS for identification of novel therapeutic agents for treatment of microphthalmiaassociated transcription factor (MiT) renal cell carcinoma (RCC) (AID 1963991); conditions: CellTiter-Glo, 48 h, stronger effect = lower value
# Procedure, shortened: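 Three TFE3-fusion RCC cell lines (UOK109, UOK124, UOK145), 500 cells/well, were exposed to the 1912-compound MIPE 4.0 library for 48 hours at 37 C. Viability was read by CellTiter-Glo luminescence, normalised to DMSO (100%) and empty wells (0%), with 11-concentration curve fits.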
# [3] = qHTS profiling for inhibitors of Plasmodium falciparum proliferation (AID 504749);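 further: 0% = DMSO vehicle and full inhibition = artemisinin control; nearly all actives have a fitted effect of over 60% in size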; conditions: P. falciparum in erythrocytes, SYBR Green DNA, 72 h, at 28.7 µM (top of the series)
# Procedure, shortened: (§1)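 SYBR Green fluorescence of parasite DNA, read after lysis and overnight dark incubation, measured growth over 72 h in erythrocyte culture at 0.3% parasitemia and 2.5% hematocrit. Data normalised to DMSO and 0.29 uM artemisinin, with plate-drift correction.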
# 3D7 = test: as above; conditions: P. falciparum in erythrocytes, SYBR Green DNA, 72 h; series mostly up to 28.7 µM
# Procedure, shortened: as §1
# 7G8 = test: as above; conditions: P. falciparum in erythrocytes, SYBR Green DNA, 72 h; series mostly up to 28.7 µM
# Procedure, shortened: as §1
# AA1029 = test: as above; conditions: P. falciparum in erythrocytes, SYBR Green DNA, 72 h; series mostly up to 28.7 µM
# Procedure, shortened: as §1
# AS120 = test: as above; conditions: P. falciparum in erythrocytes, SYBR Green DNA, 72 h; series mostly up to 28.7 µM
# Procedure, shortened: as §1
# ATS189 = test: as above; conditions: P. falciparum in erythrocytes, SYBR Green DNA, 72 h; series mostly up to 28.7 µM
# Procedure, shortened: as §1
# ATS95 = test: as above; conditions: P. falciparum in erythrocytes, SYBR Green DNA, 72 h; series mostly up to 28.7 µM
# Procedure, shortened: as §1
# C2A = test: as above; conditions: P. falciparum in erythrocytes, SYBR Green DNA, 72 h; series mostly up to 28.7 µM
# Procedure, shortened: as §1
# CP185 = test: as above; conditions: P. falciparum in erythrocytes, SYBR Green DNA, 72 h; series mostly up to 28.7 µM
# Procedure, shortened: as §1
# CP191 = test: as above; conditions: P. falciparum in erythrocytes, SYBR Green DNA, 72 h; series mostly up to 28.7 µM
# Procedure, shortened: as §1
# CP192 = test: as above; conditions: P. falciparum in erythrocytes, SYBR Green DNA, 72 h; series mostly up to 28.7 µM
# Procedure, shortened: as §1
# CP194 = test: as above; conditions: P. falciparum in erythrocytes, SYBR Green DNA, 72 h; series mostly up to 28.7 µM
# Procedure, shortened: as §1
# CP201 = test: as above; conditions: P. falciparum in erythrocytes, SYBR Green DNA, 72 h; series mostly up to 28.7 µM
# Procedure, shortened: as §1
# [4] = measured here: PEO1 parental Z-AUC
# [5] = TFE3-RCC UOK109 viability, measured here: UOK109 Z-AUC
# [6] = TFE3-RCC viability, measured here: UOK124 Z-AUC
# [7] = TFE3-RCC viability, measured here: UOK145 Z-AUC
smiles,measurement,setting,value
Nc1ncnc2nc(-c3ccc(N4CCOCC4)nc3)cc(-c3cccc(Br)c3)c12,Z-AUC,[1],0.819 (inactive)
same,Z-AUC,[1]; [4],1.06
same,Z-AUC,[1]; measured here: PEO4 Z-AUC,0.514
COc1nc(-c2ccc3c(c2)OCO3)n(-c2ccc(NC(=O)CSc3ccccc3)cc2)n1,Z-AUC,[1],1.83 (inactive)
same,Z-AUC,[1]; [4],1.23
same,Z-AUC,[1]; measured here: PEO4 Z-AUC,1.19
same,z-score,[2]; [5],0.687
same,z-score,[2]; [6],0.0138
same,z-score,[2]; [7],0.717
NC(=O)c1ccc(I)c([N+](=O)[O-])c1,Z-AUC,[1],1.56 (inactive)
same,Z-AUC,[1]; [4],1.77
same,Z-AUC,[1]; measured here: PEO4 Z-AUC,1.61
same,z-score,[2]; [5],0.172
same,z-score,[2]; [6],0.616
same,z-score,[2]; [7],-0.107
CN(C)c1ccc(Nc2nc(N)n(C(=O)c3c(F)cccc3F)n2)cc1,Z-AUC,[1],0.994 (inactive)
same,Z-AUC,[1]; [4],0.58
same,Z-AUC,[1]; measured here: PEO4 Z-AUC,0.398
CCn1cc(C(=O)O)c(=O)c2cc(F)c(N3CCNC(C)C3)c(F)c21 (configuration not stated),Z-AUC,[1],-0.481 (inactive)
same,Z-AUC,[1]; [4],-0.703
same,Z-AUC,[1]; measured here: PEO4 Z-AUC,-0.581
same,z-score,[2]; [5],0.479
same,z-score,[2]; [6],0.345
same,z-score,[2]; [7],0.675
Cc1cc2c(F)c(Oc3ncnn4cc(OC[C@@H](C)O)c(C)c34)ccc2[nH]1,Z-AUC,[1],0.786 (inactive)
same,Z-AUC,[1]; [4],0.535
same,Z-AUC,[1]; measured here: PEO4 Z-AUC,0.987
CCc1ccc(CCOc2ccc(CC3SC(=O)NC3=O)cc2)nc1 (configuration not stated),Z-AUC,[1],0.827 (inactive)
same,Z-AUC,[1]; [4],0.268
same,Z-AUC,[1]; measured here: PEO4 Z-AUC,0.973
same,z-score,[2]; [5],1.53
same,z-score,[2]; [6],0.584
same,z-score,[2]; [7],0.551
same,"activity, negative = inhibition",[3]; parasite line A,8.32% (inactive)
same,"activity, negative = inhibition",[3]; parasite line B,6.57% (inactive)
same,Potency,3D7,inactive
same,Potency,7G8,inactive
same,Potency,AA1029,inactive
same,Potency,AS120,inactive
same,Potency,ATS189,inactive
same,Potency,ATS95,inactive
same,Potency,C2A,inactive
same,Potency,CP185,inactive
same,Potency,CP191,inactive
same,Potency,CP192,inactive
same,Potency,CP194,inactive
same,outcome,CP201,inactive
NS(=O)(=O)c1cc2c(cc1Cl)NC=NS2(=O)=O,Z-AUC,[1],0.885 (inactive)
same,Z-AUC,[1]; [4],1.02
same,Z-AUC,[1]; measured here: PEO4 Z-AUC,0.779
same,z-score,[2]; [5],0.178
same,z-score,[2]; [6],0.944
same,z-score,[2]; [7],0.209
same,"activity, negative = inhibition",[3]; parasite line A,7.83% (inactive)
same,"activity, negative = inhibition",[3]; parasite line B,11% (inactive)
same,Potency,3D7,inactive
same,Potency,7G8,inactive
same,Potency,AA1029,inactive
same,Potency,AS120,inactive
same,Potency,ATS189,inactive
same,Potency,ATS95,inactive
same,Potency,C2A,inactive
same,Potency,CP185,inactive
same,Potency,CP191,inactive
same,Potency,CP192,inactive
same,Potency,CP194,inactive
same,outcome,CP201,inactive

# Reference: PubChem BioAssay (NCATS)
